# Assay results reported in PubChem BioAssay (NCI).
# The panel holds about 83,000 compounds, 20% with a hit somewhere; the sample as a whole holds those more often.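 Cells were grown in 96-well plates and exposed to the test compound at a single concentration for 48 hours; results are reported as percent growth, with values below 10 considered active.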 A number with no mark means an inactive call. Active and inactive are the calls of the source.
# Test system: MDA-MB-468 breast
# Experiment: NCI-60 one-dose screen, 48 h (100 = growth as untreated, 0 = no growth, -100 = all killed)
# Conditions: 10 µM unless noted
row,Structure (SMILES),growth
1,O=C1/C(=C/c2ccc([N+](=O)[O-])s2)Oc2cc(Cl)ccc21,-17.8% (active)
2,N#Cc1c(-c2ccc(F)cc2)nc2c(C#N)c(Nc3ccccc3)nn2c1N,103%
3,COc1ccc(/C=C/c2n[nH]c3ccc(N4CCOC4=O)cc23)cc1,-0.999% (active)
4,O=S(=O)(NCCNc1nccc(-n2cnc3ccccc32)n1)c1ccc(Br)cc1,84%
5,COc1ccc(S(=O)(=O)N2CCCCC2)cc1NC(=O)c1[nH]c(C)c2c1CCCCC2=O,-2.19% (active)
6,C=C1C(=O)O[C@H]2[C@H]1CC/C(COC(=O)/C=C\C(=O)NCc1ccc(Cn3c(=O)sn(-c4ccc(C#N)cc4)c3=O)cc1)=C\CC[C@@]1(C)O[C@@H]21,-87.6% (active)
7,COc1ccc(/C=C/C(c2cc(OC)c(OC)c(OC)c2)n2cncn2)cc1 (stereo not given),40.9%
8,COc1ccc2[nH]cc(-c3nc(-c4c[nH]c5ccncc45)cs3)c2c1,-33.9% (active)
9,C=C1C(=O)O[C@H]2[C@H]1CC/C(COC(=O)C(=O)c1cn(C)c3ccc(OC)cc13)=C\CC[C@@]1(C)O[C@@H]21,-63.6% (active)
10,CC(=O)CC(=O)OC/C=C(/C)CCC=C(C)C,97.6%
11,COc1ccc(C(=O)c2cc3c(N)c(C(=O)Nc4ccc(C)cc4)sc3nc2C)cc1,-16.8% (active)
12,CCCCCCCCCCCCCCCC[N+]1(C)CCOCC1,-50.9% (active)
13,C#Cc1ccc(C(=O)NCc2ccc(/C=C/C(=O)c3nccn3C)cc2)cc1,18%
14,O=C(NO)c1ccc(NCc2csc3ccccc23)cc1,76.9%
15,O=C1NC(=S)NC(=O)C1=Cc1cn(Cc2ccccn2)c2ccccc12,-40.6% (active)
16,O=C(N/N=C/c1cc(Cl)ccc1O)C(=O)N/N=C/c1cc(Cl)ccc1O,61.3%
17,N#C/C(=C\c1ccc(-c2ccc(Cl)c(Cl)c2)o1)C(=O)Nc1ncc(Cc2ccc(Cl)cc2)s1,22.1%
18,C1=C(c2ccccc2)c2ccccc2C1,100%
19,O=C1NC(=O)c2c(CCCSc3nc4ccccc4c(=O)n3CCc3ccccc3)cccc21,112%
20,Cc1cc(Nc2nc(-c3cccnc3)nc3ccccc23)n[nH]1,26.8%

row,Structure (SMILES),growth
1,CC(C)(C)n1cc(-c2ccnc(NCCNS(=O)(=O)c3ccc(C(F)(F)F)cc3)c2)c(-c2cccc(O)c2)n1,36.8%
2,COc1cc(-c2cc3cc(O)ccc3oc2=O)cc(OC)c1OC,106%
3,O=C(O)CCN1CCN(c2cccc(Cl)c2)CC1,103%
4,O=C(/C=C/c1cccc(C(F)(F)F)c1)Nc1cccc(C(F)(F)F)c1,55.6%
5,Cl.Fc1c[c-]c(-c2ccccn2)c(F)c1.[Pt].c1ccc(P(c2ccccc2)C([PH+](c2ccccc2)c2ccccc2)[PH+](c2ccccc2)c2ccccc2)cc1,-4.27% (active)
6,Clc1ccc(N/N=c2/oc3ccccc3cc2-c2cc3ccccc3[nH]2)cc1,59.8%
7,COc1ccc(/C=C/C(=O)NCCO)cc1,101%
8,CNC(=O)c1cc(Oc2ccc3nc(NC(=O)Nc4ccc(Cl)cc4)sc3c2)ccn1,55.1%
9,N/C(=N\OC(=O)c1ccccc1)C(C(=O)NOC(=O)c1ccccc1)C1CCCCC1 (stereo not given),80.8%
10,Fc1ccc([C@@H]2CCNC[C@H]2COc2ccc3c(c2)OCO3)cc1,36.1%
11,COc1ccc(N2CCN(C3=C(Cl)C(=O)c4ncccc4C3=O)CC2)cc1,-57.8% (active)
12,COc1cc(/C(C)=C(\c2ccc(Cl)cc2)c2ccc(OCCN3CCCC3)cc2)ccc1F,57.3%
13,COc1cc(C(=O)/C=C/c2cccnc2Nc2ccccc2)cc(OC)c1OC,-93.8% (active)
14,ONc1nc(NO)c2[nH]cnc2n1,47.6%
15,CC(C)(C)c1nn(-c2ccccc2)c2c1CC1(CN2Cc2ccc3c(c2)OCO3)C(=O)c2ccccc2C1=O,111%
16,CN=C1C=C/C(=N/N=c2/ccn(O)cc2C)C=C1C,83.1%
17,c1ccc2c(c1)CCN(NCCN1CCCC1)C2,109%
18,COc1cccc(CNc2ccc3ncnc(Nc4ccc(F)c(Cl)c4)c3c2)c1,-19.6% (active)
19,Cc1cc(C#Cc2ccc(C(C)(C)C)cc2)ccc1-n1c(/C=C/c2c(Cl)cccc2Cl)nc2ccccc2c1=O,91.1%
20,COc1cc(-c2cnc3nonc3n2)c(OC)c2c1OCO2,83.5%
